Results: PubChem BioAssay AID743279 (National Center for Advancing Translational Sciences (NCATS), 2014)
Hit rate of the full screen: of about 360,000 compounds, about 17,000 (4.7%) were called active. Roughly 5% stayed inconclusive and do not appear here. This excerpt belongs to a sample that is enriched for actives. A number with no mark means an inactive call. Rule as the data show it: active = activity change below about -50%; inconclusive = mostly about -30% to -49%; inactive = weaker than that.

Assay: qHTS for Inhibitors of Inflammasome Signaling: IL-1-beta AlphaLISA Primary Screen
Conditions: THP-1 LPS/ATP IL-1B secretion, 16 h; at 57.5 µM, hits give low values
Method in brief: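 THP-1 cells pretreated 1 hr with compounds (up to 57.5 uM final), then stimulated with LPS (250 ng/mL final) plus ATP (1.25 mM final); secreted IL-1B measured by AlphaLISA after 16 hr, decreased signal indicating inhibition.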
% is scaled to controls: 0 for no effect and ±100 for the full control effect.

Compound	activity change
NC(=O)CSc1nnc(-c2cccc(S(=O)(=O)N3CCOCC3)c2)o1	-7.22%
CCCOc1ccc(C(=O)CCC(=O)OC(C)C(=O)Nc2ccc(NC(C)=O)cc2)cc1 (stereo unspecified)	10.1%
NC(=O)c1ncn([C@@H]2O[C@H](CN=C3NS(=O)(=O)c4ccccc43)[C@@H](O)[C@H]2O)n1	21.3%
O=C1C2C3C=CC(C3)C2C(=O)N1c1ccc(-c2nc3ccccc3c(=O)o2)cc1 (stereo unspecified)	-10.4%
O=Cc1cn(CCOc2ccc(F)cc2)c2ccccc12	-5.47%
COc1ccc(C=C2CCC3C(CCCC34OCCO4)C2=O)cc1 (stereo unspecified)	-24.6%
COc1ccc(C(=O)NC2CCN(C(=O)Nc3ccc(F)cc3)CC2)cc1	17.5%
CCN1C(=O)C(CC(=O)Nc2cc(C)ccc2C)SC1=Nc1ccc(S(N)(=O)=O)cc1 (stereo unspecified)	-5.39%
O=[N+]([O-])c1ccccc1/C=C/CN1CCCC(CO)C1 (stereo unspecified)	-11.3%
O=C(OCC(=O)c1c[nH]c2ccccc12)c1cccc(O)c1	-4.98%
CCOc1ccc(CNC(=O)C2CCCN(c3nnc(C)c4c(C)n(-c5ccccc5)nc34)C2)cc1 (stereo unspecified)	17.4%
COC(=O)C(NC(=O)c1ccc(OC)cc1)(Nc1ncc(S(=O)(=O)c2ccc([N+](=O)[O-])cc2)s1)C(F)(F)F (stereo unspecified)	-99.1% (active)
COc1cc(-c2nnc(NC(=O)CS(=O)(=O)c3ccc(Cl)cc3)o2)cc(OC)c1OC	-11%
O=C(NCC(=O)N1CCCC(C(F)(F)F)C1)c1ccccc1F (stereo unspecified)	6.36%
O=c1[nH]c(NCCO)nnc1Cc1ccc(Cl)cc1	-0.873%
CCc1ccc(C(CNc2nc(C(F)(F)F)nc3ccccc23)N(C)C)cc1 (stereo unspecified)	-104% (active)
COc1ccc(C(=O)Nc2ccc(C3(C#N)CCCC3)cc2)cc1OC	-55% (active)
CC(=O)NCC(O)c1ccc([N+](=O)[O-])cc1 (stereo unspecified)	0.816%
COc1ccc(NC(=O)C(c2ccncc2)n2c(=O)c(-c3cc4ccccc4[nH]3)nc3ccccc32)cc1 (stereo unspecified)	-12%
FC(F)Oc1ccccc1NC(=S)Nc1cccc(Cl)c1Cl	23.7%
Cc1cccc2cc(CN(Cc3ccc4c(c3)OCO4)Cc3nnnn3C3CCCC3)c(=O)[nH]c12	-54.8% (active)
O=C(CSc1ncn[nH]1)Nc1nc2c(F)c(F)c(F)cc2s1	-7.33%
CCOc1cccc(/C=C/c2ccc3ccccc3n2)c1OC(C)=O	-92% (active)
CCOC(=O)N1CCC(N2Cc3cccc(C(=O)Nc4c(C)cccc4CC)c3C2=O)CC1	-55.1% (active)
CCCC(=O)N1CCC1(C)C(=O)Nc1ccc(-n2cncn2)cc1 (stereo unspecified)	0.196%
CC(C)C1CC2=C(C(=O)OC(C)(C)O2)C(c2ccc(F)cc2)O1 (stereo unspecified)	43.5%
